Measured values published in PubChem BioAssay AID1159580 (chemical genetic matrix, 2015).
Screen size: about 5,500 compounds; about 2,000 (36%) were called active. Not shown: some 18% with an inconclusive outcome. Rule as the data show it: active = normalized growth mostly below about 0.91 (no sharp cut-off); inconclusive = no clear call, values can overlap the other calls; inactive = mostly above about 0.92. The list shows a part of the results.

Experiment: chemical genetic growth profiling, strain panel (AID 1159580);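 also: tested at 20 µM; growth read once vehicle control cultures reached saturation at 30 °C; 1 = growth at the plate median or of vehicle wells; lower values mean less growth of the strain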
Details: S. cerevisiae deletion strains, growth OD

Measured: normalized growth

O=S(=O)(Nc1cc(C(F)(F)F)ccc1F)c1cc(C(F)(F)F)ccc1Cl
active: locus YHR030C, strain SLT2, stronger effect = lower value 0.644 | locus YLR113W, strain HOG1, stronger effect = lower value 0.715 | locus YPL256C, strain CLN2, stronger effect = lower value 0.694
inactive: locus YAR019C, strain CDC15, stronger effect = lower value 0.942 | locus YBL105C, strain PKC1, stronger effect = lower value 0.947 | locus YBR135W, strain CKS1, stronger effect = lower value 0.937 | locus YBR136W, strain MEC1, stronger effect = lower value 0.943 | locus YBR160W, strain CDC28, stronger effect = lower value 0.931 | locus YDL017W, strain CDC7, stronger effect = lower value 0.944 | locus YDL028C, strain MPS1, stronger effect = lower value 0.941 | locus YDL101C, strain DUN1, stronger effect = lower value 0.969 | locus YDL108W, strain KIN28, stronger effect = lower value 0.949 | locus YDL132W, strain cdc53, stronger effect = lower value 0.945 | locus YDL214C, strain PRR2, stronger effect = lower value 0.905 | locus YDR052C, strain DBF4, stronger effect = lower value 0.957 | locus YDR054C, strain cdc34, stronger effect = lower value 0.94 | locus YDR226W, strain ADK1, stronger effect = lower value 0.95 | locus YDR477W, strain SNF1, stronger effect = lower value 0.917 | locus YER123W, strain YCK3, stronger effect = lower value 0.868 | locus YER133W, strain GLC7, stronger effect = lower value 0.923 | locus YFL009W, strain cdc4, stronger effect = lower value 0.939 | locus YFL029C, strain CAK1, stronger effect = lower value 0.941 | locus YFR003C, strain YPI1, stronger effect = lower value 0.946 | locus YFR019W, strain FAB1, stronger effect = lower value 0.894 | locus YFR028C, strain CDC14, stronger effect = lower value 0.939 | locus YGR040W, strain KSS1, stronger effect = lower value 0.905 | locus YGR052W, strain FMP48, stronger effect = lower value 0.831 | locus YGR092W, strain DBF2, stronger effect = lower value 0.82 | locus YHR079C, strain IRE1, stronger effect = lower value 0.824 | locus YHR082C, strain KSP1, stronger effect = lower value 0.771 | locus YHR205W, strain SCH9, stronger effect = lower value 0.887 | locus YIL147C, strain SLN1, stronger effect = lower value 0.95 | locus YJL095W, strain BCK1, stronger effect = lower value 0.886 | locus YJL128C, strain PBS2, stronger effect = lower value 0.911 | locus YJL157C, strain FAR1, stronger effect = lower value 0.904 | locus YJR016C, strain ILV3, stronger effect = lower value 0.941 | locus YJR066W, strain TOR1 (second series), stronger effect = lower value 0.904 | locus YJR066W, strain TOR1, stronger effect = lower value 0.82 | locus YKL048C, strain ELM1, stronger effect = lower value 0.852 | locus YKL067W, strain YNK1, stronger effect = lower value 0.905 | locus YKL101W, strain HSL1, stronger effect = lower value 0.88 | locus YKL193C, strain SDS22, stronger effect = lower value 0.938 | locus YKL203C, strain TOR2, stronger effect = lower value 0.933 | locus YLR133W, strain CKI1, stronger effect = lower value 0.902 | locus YLR403W, strain SFP1, stronger effect = lower value 0.902 | locus YML070W, strain DAK1, stronger effect = lower value 0.864 | locus YMR001C, strain CDC5, stronger effect = lower value 0.943 | locus YMR205C, strain PFK2 (second series), stronger effect = lower value 0.925 | locus YMR277W, strain FCP1, stronger effect = lower value 0.944 | locus YNL006W, strain LST8, stronger effect = lower value 0.936 | locus YNL020C, strain ARK1, stronger effect = lower value 0.882 | locus YNL161W, strain CBK1, stronger effect = lower value 0.939 | locus YNL183C, strain NPR1, stronger effect = lower value 0.808 | locus YNL207W, strain RIO2, stronger effect = lower value 0.937 | locus YNL222W, strain SSU72, stronger effect = lower value 0.938 | locus YNL307C, strain MCK1 (second series), stronger effect = lower value 0.861 | locus YOL078W, strain AVO1, stronger effect = lower value 0.935 | locus YOL136C, strain PFK27, stronger effect = lower value 0.858 | locus YOR061W, strain CKA2, stronger effect = lower value 0.908 | locus YOR119C, strain RIO1, stronger effect = lower value 0.951 | locus YOR231W, strain MKK1, stronger effect = lower value 0.817 | locus YOR329C, strain SCD5, stronger effect = lower value 0.947 | locus YPL031C, strain PHO85, stronger effect = lower value 0.881 | locus YPL153C, strain RAD53, stronger effect = lower value 0.867 | locus YPL204W, strain HRR25, stronger effect = lower value 0.876 | locus YPL209C, strain IPL1, stronger effect = lower value 0.935 | locus YPR025C, strain CCL1, stronger effect = lower value 0.937 | locus YPR106W, strain ISR1, stronger effect = lower value 0.929 | locus YPR111W, strain DBF20, stronger effect = lower value 0.925 | strain NNK1, stronger effect = lower value 0.934 | strain TSCII, stronger effect = lower value 0.941

NCCCC(N)(C(=O)O)C(F)F (centres undefined)
inactive: locus YAL040C, strain CLN3, stronger effect = lower value 0.996 | locus YCL061C, strain MRC1 (second series), stronger effect = lower value 1 | locus YDR363W, strain ESC2, stronger effect = lower value 0.981 | locus YER002W, strain NOP16, stronger effect = lower value 0.996 | locus YGR078C, strain PAC10, stronger effect = lower value 1.01 | locus YMR263W, strain SAP30, stronger effect = lower value 0.994 | locus YNL153C, strain GIM3, stronger effect = lower value 1.02 | locus YNL175C, strain NOP13, stronger effect = lower value 1 | locus YNL197C, strain WHI3, stronger effect = lower value 0.983 | locus YNL224C, strain SQS1, stronger effect = lower value 1.01 | locus YNL322C, strain KRE1, stronger effect = lower value 0.986 | locus YOR083W, strain WHI5 (second series), stronger effect = lower value 1.01 | locus YPL241C, strain CIN2, stronger effect = lower value 1
